T1: USP38, Q8NB14
T1 chain: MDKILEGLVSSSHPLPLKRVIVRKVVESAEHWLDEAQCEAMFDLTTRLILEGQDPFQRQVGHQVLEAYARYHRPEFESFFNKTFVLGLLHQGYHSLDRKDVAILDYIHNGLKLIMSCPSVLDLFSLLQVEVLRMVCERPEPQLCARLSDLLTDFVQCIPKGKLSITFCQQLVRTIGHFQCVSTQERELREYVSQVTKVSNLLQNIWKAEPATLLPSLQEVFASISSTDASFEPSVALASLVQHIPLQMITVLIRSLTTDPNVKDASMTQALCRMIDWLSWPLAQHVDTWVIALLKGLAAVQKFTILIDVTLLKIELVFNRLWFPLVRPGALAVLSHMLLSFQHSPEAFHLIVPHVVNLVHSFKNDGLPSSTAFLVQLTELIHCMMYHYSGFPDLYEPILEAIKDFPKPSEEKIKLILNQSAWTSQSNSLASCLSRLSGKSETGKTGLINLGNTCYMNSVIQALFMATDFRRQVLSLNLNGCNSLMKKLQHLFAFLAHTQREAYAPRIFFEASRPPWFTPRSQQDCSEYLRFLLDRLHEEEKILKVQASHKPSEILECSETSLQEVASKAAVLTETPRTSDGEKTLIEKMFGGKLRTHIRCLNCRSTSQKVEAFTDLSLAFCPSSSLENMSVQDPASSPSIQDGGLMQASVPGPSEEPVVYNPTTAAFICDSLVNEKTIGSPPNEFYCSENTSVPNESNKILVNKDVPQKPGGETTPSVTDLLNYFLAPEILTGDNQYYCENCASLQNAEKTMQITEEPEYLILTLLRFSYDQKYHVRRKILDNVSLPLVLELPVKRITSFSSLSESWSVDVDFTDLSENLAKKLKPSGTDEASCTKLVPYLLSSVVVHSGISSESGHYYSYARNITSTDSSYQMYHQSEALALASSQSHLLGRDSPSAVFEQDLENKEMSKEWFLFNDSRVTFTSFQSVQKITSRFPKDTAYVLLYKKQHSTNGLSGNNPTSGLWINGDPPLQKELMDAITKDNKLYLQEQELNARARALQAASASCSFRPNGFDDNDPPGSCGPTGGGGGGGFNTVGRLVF

B1: usp_38_diff_out_18_14_287 (protein)
chain: SEEEAEALKSALEILRGDVDAYTERVIRLLEQAAGDPERVRRIHERARRNLAGVRAYAEEVLKRAEEAGDEETKKAAEELLRRVAEAEARIAARYAEVTA
B2: usp_38_diff_out_18_14_286 (protein)
chain: SAELAAAEKSALEILKKDVKEDTKRVIRLLEKAKDDPELVERIYERAKRDLAGVRAYAEEVLKRAEEAGDEETKAAAKELLKEIDKAKKEIDAAYKKVMA
B3: usp_38_diff_out_18_14_277 (protein)
chain: SEELKEALKSNLESLKKDVEEDTKRVIELLDKRKDDPEEVKRIYERAKRNLAGVKEYAKEVLEEAEKAGDEETKKAAEELIKKAEEAEKKIEEKVKEVLA
B4: usp_38_diff_out_18_14_276 (protein)
chain: SSELSEALKSNLESLKKDVKEDTERVLRLLDKRKDDPEQVKRIVERAERDLAGVREYAKEVLREAEERGDEETKKAAEELLKEADAALAKVKAKAKEVLA
B5: usp_38_diff_out_18_14_284 (protein)
chain: SAELAAAEKAALEILKTDVKKDTERVIRLLKKAKDDPERVKRIYERAKRNLEGVETYAKEVLERAKKAGDKETKAAAEELLKEIEEAKKKIEEAYKEVMA
B6: usp_38_diff_out_18_14_283 (protein)
chain: SEELSKALKSNLESLKEDVKKDTERVLRLLEKRKDDPEQVKRIKERAERNLEGVITYAEEVLKEAEKEGDEEVKKAAKELIEEAKKAREKIEEKVKEVLA
B7: usp_38_diff_out_18_14_280 (protein)
chain: SEELSEALLSNLKSLKKDVEEYTKRVLRLLEKNKDDPERVKRIKERAERNLAGVKKYAEEVLKEAEEEGDEETLKAAKELKETAEKALAEIEKKVKEVLA
B8: usp_38_diff_out_18_14_282 (protein)
chain: MEELSEALKSNLESLKKDVEEDTKRVIELLEKNKDDPERVKRIYERAERNLEGVLTYAEEVLELAEKLGDEEVKKAAEELKKEAEKAREEIKKKVEKVLA
B9: usp_38_diff_out_18_14_290 (protein)
chain: SEELSKAEISALELLKKEVKENTERTIKLLEKVKDDPELVKRVMERAERNLAGVRAYAEDVKERAKERGDEETVKAAEELLKEIEEARKKLKEEYKKVMA
B10: usp_38_diff_out_18_14_291 (protein)
chain: SEELSEAEKSALELLKEEVKKDTERTIKLLEKVKDDPERVERIVERANRNLEGVRAYAEAVKKEAEARGDEETVKAAEELLKTIEEARERIEKAYKEVKA
B11: usp_38_diff_out_18_14_279 (protein)
chain: SEELNEALLSNLESLKEDVERDTERVLRLLEANRDDPERVKRIVERAERNLAGVIEFAKEVLKEAEKAGNEELLKAAKELIKRAKEALERIRRKAEEVLA
B12: usp_38_diff_out_18_14_285 (protein)
chain: SAELAAAEKSALEILKKDVKEFTKRVIRLLKKSKDDPERVKRIYDRAKRDLAGVEKYAQEVLKRAEKAGDKETKAAAKELLKEIEKAKEEIEKEYKEVMA
B13: usp_38_diff_out_18_14_289 (protein)
chain: AEELSAAERAALELLLEEVRRDTERTIRLLRRVRDDPERVERIVERAERNLAGVRAYAEDVRARARAAGDEETVAAADRLLAEVEAARARIEEERRRVLA
B14: usp_38_diff_out_18_14_275 (protein)
chain: SSELSEALQSNLESLKKDVKEDTERVLRLLEKRKDDPEQVKRIEERARRNLEGVIKFAEEVLKLAKELGDKETQKAAEELIKLAKEARKRVEEKVKEVLA
B15: usp_38_diff_out_18_14_281 (protein)
chain: SEELSKALLSNLESLKKDVEEDTERVLRLLEKNKDDPERVKRIVERAERDLAGVIEYAKEVLELAKKNGDEETLKAAKELIKKAEEARKRIEEKAKKVLA
B16: usp_38_diff_out_18_14_288 (protein)
chain: SEELSEAEISALKLLREDVERDTERTIRLLERARDDPERVRRIVERRERNLAGVRAYAEEVKKEAEERGDEETVKAAEELLRAIEEARARVAAARERVLA

Biological target: T1, USP38, Q8NB14
Test: median log2 fold change of GCK-ALFA target abundance (FLAG IP / Myc IP barcode read proportion) (log2 ratio); each designed protein is fused to an ALFA-tag nanobody in HEK293 cells to bring the named protein to FLAG-tagged glucokinase (GCK); Myc marks an untargeted standard; higher = target protein stabilised (more abundant)
Conditions: target protein: 3xFLAG-MCP-GCK-ALFA reporter; HEK293 landing pad (RPLP)
How it was run: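 An ALFA-nanobody-fused binder library was recombined into HEK293 landing-pad cells and induced with 2 μg mL^−1 doxycycline. Cells were transfected with a plasmid expressing a FLAG-tagged target and a Myc-tagged standard. After 48 h, lysates underwent anti-FLAG and anti-Myc immunoprecipitation, and circular RNA barcodes were reverse transcribed, amplified and sequenced. Target abundance is the per-binder median log2 ratio of FLAG to Myc barcode read proportions. Barcodes needed ≥10^−7 proportion in both replicates, binders ≥3 barcodes per replicate, and a 10^−6 pseudocount was added; the two replicates were pooled.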

Binder	median log2 fold change
B1	-0.622
B2	0.128
B3	0.312
B4	0.242
B5	0.0553
B6	-0.104
B7	-0.87
B8	0.237
B9	0.00299
B10	-0.0115
B11	-0.00242
B12	-0.615
B13	-0.0195
B14	-0.129
B15	0.189
B16	-0.282

Source: the supplement of paper PMC12632987
